Binding signal data for 7 sequences are collected here from article PMC7862700, “An all-to-all approach to the identification of sequence-specific readers for epigenetic DNA modifications on cytosine”.

Experiment in all cases: DAPPL (digital affinity profiling via proximity ligation, sequencing); 10 mM Tris-HCl pH 7.5, 50 mM NaCl, 1 mM DTT, 4% glycerol, room temperature, 30 min; GST-TFs on glutathione beads, 16-mer random dsDNA library, 0.1% formaldehyde crosslink after washing; high values mean tight binding
Holding throughout (details): protein: recombinant; tags: N-terminal GST; dsDNA, one strand shown

The target in one experiment is T1, FLI1 (Homo sapiens, UniProt Q01543 1-452).
T1 sequence: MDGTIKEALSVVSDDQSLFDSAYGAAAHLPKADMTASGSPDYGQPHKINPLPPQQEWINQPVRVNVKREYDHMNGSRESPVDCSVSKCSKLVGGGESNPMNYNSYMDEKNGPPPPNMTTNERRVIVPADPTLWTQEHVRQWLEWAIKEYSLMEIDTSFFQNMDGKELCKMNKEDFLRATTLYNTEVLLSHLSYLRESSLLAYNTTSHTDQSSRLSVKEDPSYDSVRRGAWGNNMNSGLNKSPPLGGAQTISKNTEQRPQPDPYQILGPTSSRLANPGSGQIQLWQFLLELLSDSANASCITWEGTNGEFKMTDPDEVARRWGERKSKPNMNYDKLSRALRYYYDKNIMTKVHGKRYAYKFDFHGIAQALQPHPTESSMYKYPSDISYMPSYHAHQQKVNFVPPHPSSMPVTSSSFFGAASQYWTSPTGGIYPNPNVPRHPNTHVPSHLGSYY
The gist of the method:
(§1)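 Pools were built from human transcription factors expressed in yeast as GST fusions, captured on glutathione beads and DNA-barcoded, along with a tag-only sample. Incubation with 200 nmole of a 16-mer random double-stranded DNA library lasted 30 min at room temperature in Tris/NaCl/DTT/glycerol buffer, and was followed by washing, 0.1% formaldehyde crosslinking, proximity ligation, PCR amplification and Illumina NextSeq500 sequencing. Binding signal is the quotient of each hexamer's read frequency for a factor and its frequency for the tag-only sample.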

In a further experiment the target is T2, ELK1 (Homo sapiens, UniProt P19419 1-428).
T2 sequence: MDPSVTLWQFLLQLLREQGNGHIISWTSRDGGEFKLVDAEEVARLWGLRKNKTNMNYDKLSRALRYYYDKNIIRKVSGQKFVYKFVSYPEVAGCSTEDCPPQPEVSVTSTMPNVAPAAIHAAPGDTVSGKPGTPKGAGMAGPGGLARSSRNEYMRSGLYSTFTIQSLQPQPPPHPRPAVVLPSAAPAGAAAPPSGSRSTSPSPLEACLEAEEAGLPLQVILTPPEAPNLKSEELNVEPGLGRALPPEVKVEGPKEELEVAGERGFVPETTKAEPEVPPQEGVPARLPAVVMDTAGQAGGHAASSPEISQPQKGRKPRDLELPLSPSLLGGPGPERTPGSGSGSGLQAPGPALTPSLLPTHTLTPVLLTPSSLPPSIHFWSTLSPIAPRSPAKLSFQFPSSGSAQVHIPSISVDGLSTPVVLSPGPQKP
The gist of the method:
as §1

In the next experiment the target is T3, GABPA (Homo sapiens, UniProt Q06546 1-454).
T3 sequence: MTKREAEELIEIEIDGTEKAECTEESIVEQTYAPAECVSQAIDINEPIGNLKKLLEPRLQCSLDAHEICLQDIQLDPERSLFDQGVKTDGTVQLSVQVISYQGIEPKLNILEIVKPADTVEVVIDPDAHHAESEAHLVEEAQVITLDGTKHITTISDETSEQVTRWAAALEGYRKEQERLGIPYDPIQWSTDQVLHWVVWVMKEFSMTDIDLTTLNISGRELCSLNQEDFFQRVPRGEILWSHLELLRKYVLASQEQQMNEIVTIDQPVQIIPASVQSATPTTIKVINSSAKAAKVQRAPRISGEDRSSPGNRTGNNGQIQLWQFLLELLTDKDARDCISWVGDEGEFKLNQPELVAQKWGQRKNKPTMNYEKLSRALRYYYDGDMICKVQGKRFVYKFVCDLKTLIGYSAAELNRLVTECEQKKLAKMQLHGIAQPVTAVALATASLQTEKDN
In short, it runs like this: as §1

The next experiment concerns the target T4, ERG (Homo sapiens, UniProt P11308 1-479).
T4 sequence: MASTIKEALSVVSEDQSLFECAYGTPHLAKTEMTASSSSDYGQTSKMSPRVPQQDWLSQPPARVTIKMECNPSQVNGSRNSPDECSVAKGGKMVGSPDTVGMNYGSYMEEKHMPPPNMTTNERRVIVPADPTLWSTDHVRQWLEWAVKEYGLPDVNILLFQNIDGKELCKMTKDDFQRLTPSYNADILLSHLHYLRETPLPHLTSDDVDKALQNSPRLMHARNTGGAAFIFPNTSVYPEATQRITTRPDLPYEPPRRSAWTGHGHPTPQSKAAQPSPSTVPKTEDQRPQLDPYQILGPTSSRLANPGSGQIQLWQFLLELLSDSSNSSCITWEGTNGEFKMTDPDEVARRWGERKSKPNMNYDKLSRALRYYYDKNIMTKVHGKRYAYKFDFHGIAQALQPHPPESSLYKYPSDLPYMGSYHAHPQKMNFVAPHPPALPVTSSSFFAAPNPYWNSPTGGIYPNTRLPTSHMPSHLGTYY
In short, it runs like this: as §1

A further experiment addresses ELF1 (Homo sapiens, UniProt P32519 1-619). The gist of the method: as §1
The target in the next experiment is T5, EHF (Homo sapiens, UniProt Q9NZC4 1-300).
T5 sequence: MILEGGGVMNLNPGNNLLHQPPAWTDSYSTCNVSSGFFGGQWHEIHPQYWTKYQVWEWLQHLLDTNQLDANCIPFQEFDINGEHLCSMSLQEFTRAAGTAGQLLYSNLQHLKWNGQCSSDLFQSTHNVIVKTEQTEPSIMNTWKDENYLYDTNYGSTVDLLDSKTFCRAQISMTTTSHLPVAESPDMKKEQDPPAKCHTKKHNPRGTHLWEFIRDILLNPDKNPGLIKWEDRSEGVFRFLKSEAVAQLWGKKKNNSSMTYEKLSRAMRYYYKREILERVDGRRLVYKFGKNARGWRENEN
The gist of the method:
as §1

The next experiment concerns the target SPI1 (Homo sapiens, UniProt P17947 1-270). The gist of the method:
as §1

Another experiment deals with SPIB (Homo sapiens, UniProt Q01892 1-262). In short, it runs like this: as §1
SPIB, sequence (Q01892 whole entry): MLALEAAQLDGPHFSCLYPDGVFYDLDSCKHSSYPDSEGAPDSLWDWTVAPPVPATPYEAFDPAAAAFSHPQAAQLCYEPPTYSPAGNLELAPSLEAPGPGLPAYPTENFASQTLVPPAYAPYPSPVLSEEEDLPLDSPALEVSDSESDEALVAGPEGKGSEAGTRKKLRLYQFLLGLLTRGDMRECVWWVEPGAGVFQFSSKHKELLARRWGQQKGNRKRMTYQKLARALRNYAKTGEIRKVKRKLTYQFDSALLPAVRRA
The target of a further experiment is T6, ELK3 (Homo sapiens, UniProt P41970 1-407).
T6 sequence: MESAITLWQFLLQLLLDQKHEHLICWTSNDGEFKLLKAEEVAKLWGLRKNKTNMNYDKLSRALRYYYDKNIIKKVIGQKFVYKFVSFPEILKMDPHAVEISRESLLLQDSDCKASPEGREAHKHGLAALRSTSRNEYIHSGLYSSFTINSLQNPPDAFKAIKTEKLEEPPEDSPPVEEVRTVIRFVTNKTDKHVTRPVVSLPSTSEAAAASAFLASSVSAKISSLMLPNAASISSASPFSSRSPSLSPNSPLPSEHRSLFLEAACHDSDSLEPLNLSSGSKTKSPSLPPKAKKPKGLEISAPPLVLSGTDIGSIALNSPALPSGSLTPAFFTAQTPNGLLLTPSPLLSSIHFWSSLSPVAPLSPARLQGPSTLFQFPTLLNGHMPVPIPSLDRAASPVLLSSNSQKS
The gist of the method: as §1

ELF1, sequence (P32519 whole entry): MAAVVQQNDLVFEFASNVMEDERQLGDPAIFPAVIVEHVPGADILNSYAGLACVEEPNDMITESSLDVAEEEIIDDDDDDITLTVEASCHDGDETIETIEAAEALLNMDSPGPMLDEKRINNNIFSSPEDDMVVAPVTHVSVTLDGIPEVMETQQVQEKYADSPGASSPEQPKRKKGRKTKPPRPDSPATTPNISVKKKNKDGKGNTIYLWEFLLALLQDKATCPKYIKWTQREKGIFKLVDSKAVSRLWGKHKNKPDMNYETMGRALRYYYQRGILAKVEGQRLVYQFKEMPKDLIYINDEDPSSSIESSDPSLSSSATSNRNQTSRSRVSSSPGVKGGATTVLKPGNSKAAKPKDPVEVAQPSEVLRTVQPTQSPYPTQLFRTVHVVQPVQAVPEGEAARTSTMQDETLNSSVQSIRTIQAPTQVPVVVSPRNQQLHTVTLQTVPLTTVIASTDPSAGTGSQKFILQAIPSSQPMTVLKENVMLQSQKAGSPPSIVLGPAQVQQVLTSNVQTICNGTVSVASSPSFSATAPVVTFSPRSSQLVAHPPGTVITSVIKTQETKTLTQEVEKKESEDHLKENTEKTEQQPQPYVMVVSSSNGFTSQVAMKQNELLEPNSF

CACAAT: the binding signal with FLI1 was 1.12 fold enrichment (6-mer frequency, TF over GST control); with ELK1, 1.07 fold enrichment (6-mer frequency, TF over GST control); with GABPA, 1.12 fold enrichment (6-mer frequency, TF over GST control); with ERG, 1.11 fold enrichment (6-mer frequency, TF over GST control); in the experiment with ELF1, 1.17 fold enrichment (6-mer frequency, TF over GST control); with EHF, 1.07 fold enrichment (6-mer frequency, TF over GST control). For the same sequence, the binding signal with SPI1 was 1.02 fold enrichment (6-mer frequency, TF over GST control); with SPIB, 1.16 fold enrichment (6-mer frequency, TF over GST control); in the experiment with ELK3, 1.26 fold enrichment (6-mer frequency, TF over GST control).

As for CACCCC, the binding signal with FLI1 is 1.2 fold enrichment (6-mer frequency, TF over GST control); with ELK1, 1.3 fold enrichment (6-mer frequency, TF over GST control); with GABPA, 1.35 fold enrichment (6-mer frequency, TF over GST control); with ERG it was 1.22 fold enrichment (6-mer frequency, TF over GST control); with ELF1 it was 1.28 fold enrichment (6-mer frequency, TF over GST control); with EHF, 1.19 fold enrichment (6-mer frequency, TF over GST control). For the same sequence, the binding signal was 1.24 fold enrichment (6-mer frequency, TF over GST control) with SPI1; 1.32 fold enrichment (6-mer frequency, TF over GST control) with SPIB; 1.31 fold enrichment (6-mer frequency, TF over GST control) with ELK3.

With CGCTTA, the binding signal with FLI1 was 1.32 fold enrichment (6-mer frequency, TF over GST control); with ELK1, 1.26 fold enrichment (6-mer frequency, TF over GST control); in the experiment with GABPA, 1.17 fold enrichment (6-mer frequency, TF over GST control); with ERG, 1.15 fold enrichment (6-mer frequency, TF over GST control); with ELF1 it was 1.32 fold enrichment (6-mer frequency, TF over GST control); with EHF, 1.18 fold enrichment (6-mer frequency, TF over GST control). The binding signal is 1.24 fold enrichment (6-mer frequency, TF over GST control) with SPI1; 1.41 fold enrichment (6-mer frequency, TF over GST control) in the experiment with SPIB; 1.15 fold enrichment (6-mer frequency, TF over GST control) in the experiment with ELK3.

On to GGAAAC, for which the binding signal with FLI1 was 1.2 fold enrichment (6-mer frequency, TF over GST control); in the experiment with ELK1, 1.35 fold enrichment (6-mer frequency, TF over GST control); in the experiment with GABPA, 1.25 fold enrichment (6-mer frequency, TF over GST control); with ERG, 1.57 fold enrichment (6-mer frequency, TF over GST control); with ELF1, 1.22 fold enrichment (6-mer frequency, TF over GST control); with EHF it was 1.47 fold enrichment (6-mer frequency, TF over GST control). The binding signal with SPI1 was 1.25 fold enrichment (6-mer frequency, TF over GST control); in the experiment with SPIB, 1.39 fold enrichment (6-mer frequency, TF over GST control); with ELK3 it was 1.43 fold enrichment (6-mer frequency, TF over GST control).

TTTCCT: the binding signal in the experiment with FLI1 was 2.49 fold enrichment (6-mer frequency, TF over GST control); with ELK1, 2.32 fold enrichment (6-mer frequency, TF over GST control); with GABPA, 2.32 fold enrichment (6-mer frequency, TF over GST control); in the experiment with ERG it was 2.72 fold enrichment (6-mer frequency, TF over GST control); with ELF1 it was 2.19 fold enrichment (6-mer frequency, TF over GST control); with EHF it was 2.4 fold enrichment (6-mer frequency, TF over GST control). Besides, the binding signal is 2.33 fold enrichment (6-mer frequency, TF over GST control) with SPI1; 2.52 fold enrichment (6-mer frequency, TF over GST control) with SPIB; 2.53 fold enrichment (6-mer frequency, TF over GST control) with ELK3.

In the case of GCCTAT, the binding signal with FLI1 is 1.18 fold enrichment (6-mer frequency, TF over GST control); in the experiment with ELK1, 1.3 fold enrichment (6-mer frequency, TF over GST control); with GABPA, 1.21 fold enrichment (6-mer frequency, TF over GST control); with ERG, 1.23 fold enrichment (6-mer frequency, TF over GST control); in the experiment with ELF1, 1.39 fold enrichment (6-mer frequency, TF over GST control); with EHF it was 1.17 fold enrichment (6-mer frequency, TF over GST control). Also, the binding signal is 1.13 fold enrichment (6-mer frequency, TF over GST control) with SPI1; 1.21 fold enrichment (6-mer frequency, TF over GST control) with SPIB; 1.27 fold enrichment (6-mer frequency, TF over GST control) with ELK3.

On to CAACTC, for which the binding signal with FLI1 is 1.37 fold enrichment (6-mer frequency, TF over GST control); with ELK1, 1.23 fold enrichment (6-mer frequency, TF over GST control); with GABPA it was 1.3 fold enrichment (6-mer frequency, TF over GST control); with ERG, 1.28 fold enrichment (6-mer frequency, TF over GST control); with ELF1, 1.34 fold enrichment (6-mer frequency, TF over GST control); with EHF, 1.19 fold enrichment (6-mer frequency, TF over GST control). The binding signal with SPI1 was 1.31 fold enrichment (6-mer frequency, TF over GST control); in the experiment with SPIB, 1.22 fold enrichment (6-mer frequency, TF over GST control); with ELK3 it was 1.3 fold enrichment (6-mer frequency, TF over GST control).
